Measurements published in PubChem BioAssay (NCI).
The panel holds about 79,000 compounds, 15% with a hit somewhere; the sample as a whole holds those more often. The source made the active and inactive calls. No stated cut-off is given here; in the data, active means growth inhibition above about 70%; inactive means the rest.

Legend:
[1] = NCI Yeast Anticancer Drug Screen. Data for the mec2-1 strain (AID 157); settings: S. cerevisiae mec2-1 strain, hits give high values
Summary of the method: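 Each compound was tested on mec2-1 yeast, a strain altered in DNA damage repair or cell cycle control. Growth inhibition is reported relative to vehicle.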

[2] = NCI Yeast Anticancer Drug Screen. Data for the rad14 strain (AID 159);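 further: 0% = growth of vehicle-treated control cultures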; settings: S. cerevisiae rad14 strain growth inhibition, hits give high values
Summary of the method: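 Test compounds were applied to a repair-deficient yeast strain. Its growth was then compared with that of cultures given vehicle alone, and inhibition was expressed relative to those controls.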

[3] = NCI Yeast Anticancer Drug Screen. Data for the sgs1 mgt1 strain (AID 161);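 further: 0% = growth of cultures given vehicle only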; settings: S. cerevisiae sgs1 mgt1 strain, hits give high values
Summary of the method: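 Read-out: growth inhibition vs vehicle controls. Cells: mutant yeast strain deficient in DNA damage repair.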

[4] = NCI Yeast Anticancer Drug Screen. Data for the CLN2oe strain (AID 163);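 further: 0% = growth of vehicle-only control cultures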; settings: S. cerevisiae CLN2oe strain, hits give high values
Summary of the method: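 First, the altered yeast strain was treated with each compound; second, its growth was measured; finally, inhibition was derived by comparison with vehicle controls.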

[5] = NCI Yeast Anticancer Drug Screen. Data for the cln2 rad14 strain (AID 165);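 further: 0% = growth equal to vehicle treated cultures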; settings: S. cerevisiae cln2 rad14 strain, hits give high values
Summary of the method: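 Test compounds were added to cln2 rad14 yeast cultures; inhibition of growth was then determined by comparison with vehicle treatment.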

[6] = NCI Yeast Anticancer Drug Screen. Data for the bub3 strain (AID 167); settings: S. cerevisiae bub3 mutant strain, hits give high values
Summary of the method: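 Yeast carrying a defined mutation is treated with each compound, and growth is compared with that of vehicle-exposed cells to give inhibition.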

[7] = NCI Yeast Anticancer Drug Screen. Data for the wt2 strain (AID 169);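 further: 0% = growth of vehicle-treated yeast cultures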; settings: S. cerevisiae wt2 strain growth inhibition, hits give high values
Summary of the method: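 The panel's yeast strains carry defined changes in DNA repair or cell cycle genes. Each strain is grown with compound, and growth loss is scored relative to vehicle.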

[8] = NCI Yeast Anticancer Drug Screen. Data for the mlh1 strain (AID 171);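 further: 0% = growth of vehicle-treated control cultures of the same strain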; settings: S. cerevisiae mlh1 strain growth inhibition, hits give high values
Summary of the method: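 Inhibition values reflect reduced yeast growth in the presence of compound, referenced to vehicle controls, using a strain chosen for its alteration in DNA repair or cell cycle control.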

[9] = NCI Yeast Anticancer Drug Screen. Data for the sgs1 strain (AID 173);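 further: 0% = growth of vehicle-only control cultures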; settings: S. cerevisiae sgs1 mutant, hits give high values
Summary of the method: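 Vehicle-treated cultures served as reference for growth inhibition of a yeast strain altered in DNA damage repair or cell cycle control after compound exposure.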

[10] = NCI Yeast Anticancer Drug Screen. Data for the mlh1 rad18 strain (AID 175); settings: S. cerevisiae mlh1 rad18 strain growth inhibition, hits give high values
Summary of the method: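 Inhibition values reflect reduced growth of mutant yeast versus vehicle-treated controls following compound exposure; the mutations affect DNA damage repair.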

[11] = NCI Yeast Anticancer Drug Screen. Data for the rad18 strain (AID 177); settings: S. cerevisiae rad18 mutant growth inhibition, hits give high values
Summary of the method: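 Steps: expose repair-mutant yeast to compound; measure growth; express as inhibition relative to vehicle control.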

[12] = NCI Yeast Anticancer Drug Screen. Data for the rad52 strain (AID 147);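 further: 0% = growth of vehicle-treated control cultures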; settings: S. cerevisiae rad52 mutant growth inhibition, hits give high values
Summary of the method: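 Inhibition of yeast growth, referenced to vehicle controls, was the measured output for a strain with defective DNA damage repair.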

[13] = NCI Yeast Anticancer Drug Screen. Data for the wt1 strain (AID 149);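 further: 0% = growth of vehicle-treated wt1 cultures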; settings: S. cerevisiae wt1 strain (SPY 50644) growth inhibition, hits give high values
Summary of the method: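 wt1 yeast, compound-treated; % growth inhibition vs vehicle control.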

[14] = NCI Yeast Anticancer Drug Screen. Data for the rad50EPP+ strain (AID 151);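 further: 0% = growth of vehicle-treated control cultures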; settings: S. cerevisiae rad50 mutant strain, hits give high values
Summary of the method: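 Genetically defined yeast (rad50EPP+, DNA damage repair alteration) is grown with compound, and inhibition of growth is expressed relative to vehicle-treated controls.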

[15] = NCI Yeast Anticancer Drug Screen. Data for the mgt1 strain (AID 153); settings: S. cerevisiae mgt1 mutant growth inhibition, hits give high values
Summary of the method: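 In the mgt1 strain, test compounds were added and growth inhibition was determined relative to vehicle-treated controls.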

[16] = at 5.0 µM (retest, dose inferred, filed as 0.5)
[17] = at 50.0 µM (retest, dose inferred, filed as 5.0)

Measured: growth inhibition

COc1cc(NCc2ccc3nc(N)nc(N)c3c2C)cc(OC)c1OC
inactive: [1]; at 50.0 µM 54.6% | [2]; at 1.2 µM -2% | [2]; at 3.7 µM -6% | [2]; at 11.0 µM -8% | [2]; at 33.0 µM -5% | [2]; at 100.0 µM 43% | [3]; at 50.0 µM 0.6% | [4]; at 1.2 µM -8% | [4]; at 3.7 µM -18% | [4]; at 11.0 µM -17% | [4]; at 33.0 µM -16% | [4]; at 100.0 µM 30% | [5]; at 50.0 µM -1.2% | [6]; at 1.2 µM -13% | [6]; at 3.7 µM -15% | [6]; at 11.0 µM -15% | [6]; at 33.0 µM -24% | [6]; at 50.0 µM -46.8% | [6]; at 100.0 µM 43% | [7]; at 1.2 µM -4% | [7]; at 3.7 µM -5% | [7]; at 11.0 µM -7% | [7]; at 33.0 µM -2% | [7]; at 100.0 µM 46% | [8]; at 1.2 µM -4% | [8]; at 3.7 µM -6% | [8]; at 11.0 µM -5% | [8]; at 33.0 µM 5% | [8]; at 100.0 µM 56% | [9]; at 1.2 µM -2% | [9]; at 3.7 µM -2% | [9]; at 11.0 µM 5% | [9]; at 33.0 µM 22% | [10]; at 50.0 µM -74.6% | [11]; at 1.2 µM -6% | [11]; at 3.7 µM -2% | [11]; at 11.0 µM 1% | [11]; at 33.0 µM 20%
active: [1]; at 100.0 µM 95% | [9]; at 100.0 µM 75% | [11]; at 100.0 µM 77%

N#C/C(=C1C=C(Br)/C(=N\O)C=C\1Cl)c1cccc2ccccc12
active: [12]; at 11.0 µM 94% | [12]; at 33.0 µM 93% | [12]; at 100.0 µM 95% | [13]; at 11.0 µM 84% | [13]; at 33.0 µM 86% | [13]; at 100.0 µM 96% | [14]; at 100.0 µM 88% | [15]; at 11.0 µM 79% | [15]; at 33.0 µM 85% | [15]; at 100.0 µM 97% | [1]; [16] 100% | [1]; at 11.0 µM 89% | [1]; at 33.0 µM 91% | [1]; [17] 98% | [1]; at 50.0 µM 90.7% | [1]; at 100.0 µM 94% | [2]; at 33.0 µM 70% | [2]; at 100.0 µM 96% | [3]; [17] 96% | [4]; at 33.0 µM 86% | [4]; at 100.0 µM 93% | [5]; [17] 95% | [6]; at 11.0 µM 94% | [6]; at 33.0 µM 93% | [6]; [17] 93% | [6]; at 100.0 µM 95% | [7]; at 11.0 µM 87% | [7]; at 33.0 µM 90% | [7]; at 100.0 µM 97% | [8]; at 33.0 µM 79% | [8]; at 100.0 µM 94% | [9]; at 11.0 µM 82% | [9]; at 33.0 µM 92% | [9]; at 100.0 µM 95% | [10]; [16] 100% | [10]; [17] 98% | [10]; at 50.0 µM 89.3% | [11]; at 11.0 µM 91% | [11]; at 33.0 µM 89% | [11]; at 100.0 µM 95%
inactive: [12]; at 1.2 µM 15% | [12]; at 3.7 µM 16% | [13]; at 1.2 µM -1% | [13]; at 3.7 µM 4% | [14]; at 1.2 µM 18% | [14]; at 3.7 µM 36% | [14]; at 11.0 µM 63% | [14]; at 33.0 µM 55% | [15]; at 1.2 µM 11% | [15]; at 3.7 µM 4% | [1]; at 1.2 µM 2% | [1]; at 3.7 µM 18% | [2]; at 1.2 µM -14% | [2]; at 3.7 µM -10% | [2]; at 11.0 µM 55% | [3]; [16] 5% | [4]; at 1.2 µM -15% | [4]; at 3.7 µM 27% | [4]; at 11.0 µM 63% | [5]; [16] 25% | [6]; at 1.2 µM 33% | [6]; at 3.7 µM 49% | [6]; [16] 59% | [7]; at 1.2 µM 0% | [7]; at 3.7 µM 7% | [8]; at 1.2 µM -37% | [8]; at 3.7 µM -11% | [8]; at 11.0 µM 58% | [9]; at 1.2 µM 15% | [9]; at 3.7 µM 18% | [11]; at 1.2 µM 0% | [11]; at 3.7 µM 12%
